Experimental findings from paper PMC3218832 are described below.

Targets include RELARELA (p65 homodimer) (Homo sapiens, UniProt Q04206 1-307); p50p50 homodimer (Homo sapiens, UniProt P19838 7-356); RELB subunit;p50 subunit (Homo sapiens;Homo sapiens, UniProt Q01201;P19838 120-401;7-356).
Experiment in all cases: protein binding microarray; high values mean tight binding
Settings in all cases: dsDNA, one strand shown

The target of a further assay is T1, p52p52 homodimer (Homo sapiens, UniProt Q00653 4-332).
T1 sequence: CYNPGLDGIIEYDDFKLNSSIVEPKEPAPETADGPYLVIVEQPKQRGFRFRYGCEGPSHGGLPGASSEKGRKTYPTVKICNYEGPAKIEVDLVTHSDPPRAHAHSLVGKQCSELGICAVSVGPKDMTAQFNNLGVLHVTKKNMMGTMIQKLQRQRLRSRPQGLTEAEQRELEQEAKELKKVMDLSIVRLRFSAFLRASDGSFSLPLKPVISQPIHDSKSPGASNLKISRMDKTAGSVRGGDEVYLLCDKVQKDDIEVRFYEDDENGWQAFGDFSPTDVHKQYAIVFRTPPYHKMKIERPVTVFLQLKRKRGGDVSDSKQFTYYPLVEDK

Assay [1] has as its target RELA (p65) subunit of heterodimer;p50 subunit (Homo sapiens;Homo sapiens, UniProt Q04206;P19838 1-307;7-356).
For assay [2], the target named is RELA (p65) subunit of heterodimer;p52 subunit (Homo sapiens;Homo sapiens, UniProt Q04206;Q00653 1-307;4-332).
Another assay deals with T2, RELB subunit;p52 subunit (Homo sapiens;Homo sapiens, UniProt Q01201;Q00653 120-401;4-332).
T2 sequence 1: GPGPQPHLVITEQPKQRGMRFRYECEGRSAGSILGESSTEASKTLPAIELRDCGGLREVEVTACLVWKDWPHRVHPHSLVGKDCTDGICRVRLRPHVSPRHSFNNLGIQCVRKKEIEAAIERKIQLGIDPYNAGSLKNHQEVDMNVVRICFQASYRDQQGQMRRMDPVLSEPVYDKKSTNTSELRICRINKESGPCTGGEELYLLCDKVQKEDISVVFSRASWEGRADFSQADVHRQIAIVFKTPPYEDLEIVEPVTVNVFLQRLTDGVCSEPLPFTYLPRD
T2 sequence 2: T1 sequence

The target in assay [3] is C-Rel subunit;p50 subunit (Homo sapiens;Homo sapiens, UniProt Q04864;P19838 1-285;7-356).
Assay [4] has as its target T3, C-Rel subunit;p52 subunit (Homo sapiens;Homo sapiens, UniProt Q04864;Q00653 1-285;4-332).
T3 sequence 1: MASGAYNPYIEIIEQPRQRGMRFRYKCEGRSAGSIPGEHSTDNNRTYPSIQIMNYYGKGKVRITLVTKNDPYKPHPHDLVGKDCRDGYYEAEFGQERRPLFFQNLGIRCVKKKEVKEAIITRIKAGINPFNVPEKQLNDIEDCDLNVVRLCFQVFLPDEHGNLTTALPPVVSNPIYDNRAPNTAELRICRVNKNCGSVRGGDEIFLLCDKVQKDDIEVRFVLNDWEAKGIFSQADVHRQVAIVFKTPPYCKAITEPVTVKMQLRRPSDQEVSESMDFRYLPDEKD
T3 sequence 2: T1 sequence

RELA (p65) subunit of heterodimer;p50 subunit, sequence (Q04206 1-307, chain 1 of 2): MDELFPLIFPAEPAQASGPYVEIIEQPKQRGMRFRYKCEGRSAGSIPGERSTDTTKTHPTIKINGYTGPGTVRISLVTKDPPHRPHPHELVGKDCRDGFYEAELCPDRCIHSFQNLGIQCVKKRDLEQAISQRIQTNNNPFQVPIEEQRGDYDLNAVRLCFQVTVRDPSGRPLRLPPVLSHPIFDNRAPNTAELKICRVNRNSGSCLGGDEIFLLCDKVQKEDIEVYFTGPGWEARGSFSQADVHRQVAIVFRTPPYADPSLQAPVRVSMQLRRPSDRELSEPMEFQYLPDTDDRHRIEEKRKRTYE
RELA (p65) subunit of heterodimer;p50 subunit, sequence (P19838 7-356, chain 2 of 2): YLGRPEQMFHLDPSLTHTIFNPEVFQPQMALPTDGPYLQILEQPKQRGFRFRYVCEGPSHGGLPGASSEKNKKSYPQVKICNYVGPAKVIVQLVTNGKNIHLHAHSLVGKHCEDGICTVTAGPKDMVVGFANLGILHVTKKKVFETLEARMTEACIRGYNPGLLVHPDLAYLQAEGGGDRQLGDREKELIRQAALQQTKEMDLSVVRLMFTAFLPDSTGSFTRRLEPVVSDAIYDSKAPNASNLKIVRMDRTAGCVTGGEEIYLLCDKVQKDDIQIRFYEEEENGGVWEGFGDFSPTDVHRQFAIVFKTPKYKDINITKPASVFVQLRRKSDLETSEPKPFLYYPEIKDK
RELARELA (p65 homodimer), sequence (Q04206 1-307): as the sequence (Q04206 1-307, chain 1 of 2) above
p50p50 homodimer, sequence (P19838 7-356): as the sequence (P19838 7-356, chain 2 of 2) above

For GGGGTCATCCT, the binding signal with RELARELA (p65 homodimer) is -0.528 z-score; with p50p50 homodimer, -0.376 z-score; with p52p52 homodimer it was -0.115 z-score; in assay [1] it was -0.626 z-score; in assay [2] it was -0.394 z-score; with RELB subunit;p50 subunit it was -0.425 z-score. Also, the values for the binding signal (in the assay with RELB subunit;p52 subunit; in assay [3]; in assay [4]) were -0.362 z-score, -0.494 z-score and -0.0992 z-score, respectively.
GAGGAGCCCCC: the binding signal with RELARELA (p65 homodimer) is -0.939 z-score; with p50p50 homodimer it was 1.04 z-score; in the assay with p52p52 homodimer it was 0.368 z-score; in assay [1], 0.44 z-score; in [2], 0.25 z-score; with RELB subunit;p50 subunit it was 0.656 z-score. In addition, the binding signal in the assay with RELB subunit;p52 subunit was determined as 0.61 z-score; in assay [3], 0.625 z-score; in assay [4] it was 0.222 z-score.
As for CAAGATCTCCT, the binding signal in the assay with RELARELA (p65 homodimer) was -0.508 z-score; in the assay with p50p50 homodimer, -1.36 z-score; with p52p52 homodimer, -0.744 z-score; in assay [1], -1.11 z-score; in assay [2], -1.02 z-score; in the assay with RELB subunit;p50 subunit, -1.04 z-score. For the same sequence, the values for the binding signal (with RELB subunit;p52 subunit; in [3]; in [4]) were -1.06 z-score, -1.49 z-score and -1.01 z-score, respectively.
Take CAAGGGGTCCT: the binding signal with RELARELA (p65 homodimer) was -0.5 z-score; in the assay with p50p50 homodimer, -0.988 z-score; in the assay with p52p52 homodimer, -0.106 z-score; in assay [1] it was -1.06 z-score; in assay [2], -0.546 z-score; in the assay with RELB subunit;p50 subunit it was -0.595 z-score. The binding signal with RELB subunit;p52 subunit is -0.354 z-score; in assay [3] it was -0.859 z-score; in assay [4], -0.486 z-score.
For GAAGGGCTCCC, the binding signal with RELARELA (p65 homodimer) was -1.08 z-score; with p50p50 homodimer, -1.07 z-score; with p52p52 homodimer, -0.651 z-score; in assay [1] it was -0.8 z-score; in assay [2] it was -0.916 z-score; with RELB subunit;p50 subunit it was -0.771 z-score. The binding signal in the assay with RELB subunit;p52 subunit is -0.771 z-score; in [3], -1.05 z-score; in assay [4], -0.778 z-score.
On to CAGGGAGTCCT, for which the binding signal with RELARELA (p65 homodimer) is 0.0727 z-score; with p50p50 homodimer, 0.0337 z-score; in the assay with p52p52 homodimer, -0.143 z-score; in assay [1], -0.336 z-score; in assay [2], -0.215 z-score; with RELB subunit;p50 subunit, -0.201 z-score. In addition, the binding signal in the assay with RELB subunit;p52 subunit was -0.323 z-score; in assay [3], -0.383 z-score; in assay [4] it was -0.23 z-score.
Turning to CAAAGTTTCCT, the binding signal in the assay with RELARELA (p65 homodimer) was 0.729 z-score; with p50p50 homodimer, -0.548 z-score; with p52p52 homodimer, -0.572 z-score; in assay [1], -0.313 z-score; in assay [2], -0.494 z-score; with RELB subunit;p50 subunit it was -0.737 z-score. In addition, the binding signal with RELB subunit;p52 subunit is -0.489 z-score; in [3] it was -0.0288 z-score; in assay [4], -0.21 z-score.
As to GGAAGGGCCCC, the binding signal is -0.533 z-score with RELARELA (p65 homodimer); -0.314 z-score with p50p50 homodimer; -0.0891 z-score in the assay with p52p52 homodimer; 0.16 z-score in [1]; 0.159 z-score in assay [2]; -0.313 z-score with RELB subunit;p50 subunit. Moreover, the binding signal is -0.107 z-score in the assay with RELB subunit;p52 subunit, -0.00222 z-score in assay [3] and 0.327 z-score in assay [4].
With AAGGGGGCCCC, the binding signal with RELARELA (p65 homodimer) was -0.0322 z-score; in the assay with p50p50 homodimer it was 0.728 z-score; with p52p52 homodimer, 0.786 z-score; in [1], 0.441 z-score; in assay [2], 0.981 z-score; with RELB subunit;p50 subunit it was 0.694 z-score. Further, the binding signal with RELB subunit;p52 subunit was 1.04 z-score; in assay [3], 0.532 z-score; in assay [4] it was 0.709 z-score.
For GGATTTCTCCT, the binding signal was 0.534 z-score with RELARELA (p65 homodimer); -0.711 z-score in the assay with p50p50 homodimer; -0.416 z-score with p52p52 homodimer; -0.294 z-score in [1]; -0.389 z-score in [2]; -0.703 z-score with RELB subunit;p50 subunit. For the same sequence, the binding signal with RELB subunit;p52 subunit was -0.78 z-score; in assay [3], -0.477 z-score; in assay [4], -0.189 z-score.
Turning to GAGAATGTCCT, the binding signal with RELARELA (p65 homodimer) is 0.673 z-score; in the assay with p50p50 homodimer it was -1.23 z-score; with p52p52 homodimer, -0.437 z-score; in assay [1], -0.682 z-score; in assay [2], -0.739 z-score; with RELB subunit;p50 subunit, -1.01 z-score. Moreover, the figures for the binding signal (with RELB subunit;p52 subunit; in assay [3]; in [4]) were -0.926 z-score, -0.737 z-score and -0.678 z-score, respectively.
Turning to GAGTAAGCCCC, the binding signal with RELARELA (p65 homodimer) was -0.458 z-score; with p50p50 homodimer, 0.604 z-score; in the assay with p52p52 homodimer it was 0.178 z-score; in [1] it was 0.392 z-score; in assay [2], 0.155 z-score; with RELB subunit;p50 subunit it was 0.171 z-score. Further, the binding signal was found to be 0.116 z-score in the assay with RELB subunit;p52 subunit, 0.263 z-score in assay [3] and 0.236 z-score in [4].
Consider AAGTTGATCCC, for which the binding signal with RELARELA (p65 homodimer) is -0.64 z-score; with p50p50 homodimer it was -0.815 z-score; with p52p52 homodimer, -0.6 z-score; in assay [1], -0.903 z-score; in assay [2] it was -0.719 z-score; with RELB subunit;p50 subunit, -0.688 z-score. The binding signal in the assay with RELB subunit;p52 subunit was -0.621 z-score; in [3] it was -1.07 z-score; in assay [4] it was -0.615 z-score.
With GAGGTAGTCCC, the binding signal with RELARELA (p65 homodimer) stood at 0.343 z-score; with p50p50 homodimer, 0.907 z-score; with p52p52 homodimer it was 0.506 z-score; in assay [1], 0.436 z-score; in assay [2], 0.326 z-score; with RELB subunit;p50 subunit it was 0.57 z-score. The binding signal in the assay with RELB subunit;p52 subunit came to 0.233 z-score; in assay [3], 0.447 z-score; in assay [4], 0.318 z-score.
On to GGGGTGTTCCT, for which the binding signal with RELARELA (p65 homodimer) is 1.06 z-score; with p50p50 homodimer it was 0.337 z-score; in the assay with p52p52 homodimer, 0.617 z-score; in [1] it was 0.455 z-score; in assay [2] it was 0.487 z-score; with RELB subunit;p50 subunit it was 0.00295 z-score. In addition, the values for the binding signal (with RELB subunit;p52 subunit; in assay [3]; in assay [4]) were 0.472 z-score, 0.537 z-score and 0.791 z-score, respectively.
